Measurements taken from PubChem BioAssay (Tox21).
Inconclusive results are not listed. Activity calls are given as the source filed them. Calls come from the whole dose curve; as a rule, active = well fitted cell-killing curve with a large enough effect in the repeat runs; inconclusive = weak or mixed curves, or effect the other way; inactive = no such curve, though single readings can be large or run the other way.

assay: qHTS assay to identify small molecule antagonists of the glucocorticoid receptor (GR) signaling pathway - cell viability counter screen (AID 720693); conditions: GR-bla HeLa viability, CellTiter-Glo luminescence, 18 h, with 5 nM dexamethasone present; series mostly up to 58.5 µM; viability change, negative = cytotoxic: at the top concentration; note: nearly all actives have a fitted effect of over 55% in size
% is set by controls: 0 for no effect and ±100 for the full control effect.

Row | Structure (SMILES) | Potency | viability change, negative = cytotoxic
1 | C[C@@H]1C[C@H]2[C@@H]3CCC4=CC(=O)C=C[C@]4(C)[C@@]3(F)[C@@H](O)C[C@]2(C)[C@@]1(O)C(=O)COP(=O)(O)O | inactive | –
2 | O=S(=O)(Cl)c1c(Cl)cccc1Cl | – | 1.53% (inactive)
3 | CCCCCCCCCCCCCCCCCC(=O)OCC(CC)CCCC (stereo not given) | – | -1.5% (inactive)
4 | CN(C)CC/C=C1\c2ccccc2Sc2ccc(Cl)cc21 | – | 26.7% (inactive)
5 | Cc1ccc(S(=O)(=O)NC(=O)NC2CCCCC2)cc1 | – | 4.26% (inactive)
6 | CC(C)(C(=O)c1cccnc1)c1cccnc1 | – | -1.4% [at 27 µM] (inactive)
7 | CC(=O)OCC1=C(C(=O)O)N2C(=O)[C@@H](NC(=O)CSc3ccncc3)[C@H]2SC1 | – | 8.17% (inactive)
8 | Nc1cccc2c(N)cccc12 | – | 17.4% (inactive)
9 | Cc1ccc(N(CCO)CCO)cc1 | – | 0.612% (inactive)
10 | CCC(CO)(CO)[N+](=O)[O-] | – | -3.02% (inactive)
11 | CCN(CC)c1cccc(O)c1 | – | -2.14% [at 78.9 µM] (inactive)
12 | CCCCCCC(O)CCCCCCCCCCC(=O)OC (stereo not given) | – | 23.9% (inactive)
13 | COc1cc(NS(=O)(=O)c2ccc(N)cc2)nc(C)n1 | – | -1.99% (inactive)
14 | COc1cc(NC(C)CCCN)c2ncccc2c1 (stereo not given) | – | -7.86% [at 27 µM] (inactive)
15 | CC(C)C1CCC(C(=O)N[C@H](Cc2ccccc2)C(=O)O)CC1 (stereo not given in full) | – | 1.43% (inactive)
16 | CCCCCCCCCCCCCOS(=O)(=O)O | – | -7.27% (inactive)
17 | CCCCCCC(O)CCOC(C)=O (stereo not given) | – | 2.73% [at 216 µM] (inactive)
18 | CC(=O)C(=O)CC(C)C | – | 13.1% (inactive)
19 | COC1CCC=CO1 (stereo not given) | – | 11.2% [at 78.9 µM] (inactive)

Row | Structure (SMILES) | Potency | viability change, negative = cytotoxic
20 | CC(=O)N[C@@H](Cc1ccc(O)cc1)C(=O)O | – | -0.977% (inactive)
21 | CC(=O)OCCC1CCCCC1 | – | 3.7% (inactive)
22 | O=C(O)c1cc(Cl)cc(Cl)c1O | – | 8.4% (inactive)
23 | CC1C(C)(C)C2=C(C(=O)CCC2)C1(C)C (stereo not given) | – | 14.3% (inactive)
24 | CCCCCCCCCCCCCOC(=O)CCSCCC(=O)OCCCCCCCCCCCCC | – | -0.0258% [at 27 µM] (inactive)
25 | Cc1c[nH]c2ccccc12 | – | 0.599% (inactive)
26 | Cc1ccc(N(CC2=NCCN2)c2cccc(O)c2)cc1 | – | 8.39% (inactive)
27 | CCCCCC | – | 3.7% (inactive)
28 | O=C(O)CCC(=O)c1ccc(-c2ccccc2)cc1 | – | 0.0549% [at 27 µM] (inactive)
29 | CCC(CO)(CO)CO | – | -1.27% [at 78.9 µM] (inactive)
30 | CC1=CC[C@@H]2C[C@H]1C2(C)C | – | -2.89% [at 15.1 µM] (inactive)
31 | CC(=O)OCC(=O)[C@@]1(OC(C)=O)[C@@H](C)C[C@H]2[C@@H]3C[C@H](F)C4=CC(=O)C=C[C@]4(C)[C@@]3(F)[C@@H](O)C[C@@]21C | – | -0.383% (inactive)
32 | O=C(Oc1ccccc1)c1ccc2ccccc2c1O | – | 3.45% (inactive)
33 | CC(C)(C)C1(CCc2ccc(Cl)cc2)CO1 (stereo not given) | – | 12.6% (inactive)
34 | CC[C@@H](CO)NCCN[C@@H](CC)CO | – | -3.6% [at 27 µM] (inactive)
35 | CCCCC(CC)COS(=O)(=O)O (stereo not given) | inactive | –
36 | O=C(NC(Cc1cc(=O)[nH]c2ccccc12)C(=O)O)c1ccc(Cl)cc1 (stereo not given) | – | 1.14% (inactive)
37 | Cc1cn([C@H]2C[C@H](F)[C@@H](CO)O2)c(=O)[nH]c1=O | – | 0.849% (inactive)

assay: qHTS assay for identifying genotoxic compounds that show differential cytotoxicity against isogenic chicken DT40 cell lines with known DNA damage response pathways - wild type cell line (AID 743012); conditions: DT40 wild type chicken cells viability, CellTiter-Glo, 40 h; series mostly up to 68.4 µM; activity change, negative = cytotoxicity: at the top concentration; note: nearly all actives have a fitted effect of over 60% in size; note: potency is the fitted concentration of half-maximal effect
Method in brief: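 First, wild type DT40 cells were plated at 300 per well and equilibrated about 0.5 h at 37 C/5% CO2. Next, compounds in DMSO were added and exposure lasted 40 h. Finally, CellTiter-Glo was added for 30 min at room temperature and luminescence recorded.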

Row | Structure (SMILES) | activity change, negative = cytotoxicity | Potency
38 | C[C@@H]1C[C@H]2[C@@H]3CCC4=CC(=O)C=C[C@]4(C)[C@@]3(F)[C@@H](O)C[C@]2(C)[C@@]1(O)C(=O)COP(=O)(O)O | -14.9% (inactive) | –
39 | CCCCCCCCCCCCCCCCCC(=O)OCC(CC)CCCC (stereo not given) | 1.2% (inactive) | –
40 | CN(C)CC/C=C1\c2ccccc2Sc2ccc(Cl)cc21 | – | 3.76 µM (active)
41 | Cc1ccc(S(=O)(=O)NC(=O)NC2CCCCC2)cc1 | -0.964% (inactive) | –
42 | CC(C)(C(=O)c1cccnc1)c1cccnc1 | -0.378% [at 31.4 µM] (inactive) | –
43 | CC(=O)OCC1=C(C(=O)O)N2C(=O)[C@@H](NC(=O)CSc3ccncc3)[C@H]2SC1 | 1.99% (inactive) | –
44 | Nc1cccc2c(N)cccc12 | – | 54.5 µM (active)
45 | Cc1ccc(N(CCO)CCO)cc1 | 8.21% (inactive) | –
46 | CCC(CO)(CO)[N+](=O)[O-] | 4.14% (inactive) | –
47 | CCN(CC)c1cccc(O)c1 | -13.6% [at 95 µM] (inactive) | –
48 | CCCCCCC(O)CCCCCCCCCCC(=O)OC (stereo not given) | -4.85% (inactive) | –
49 | COc1cc(NS(=O)(=O)c2ccc(N)cc2)nc(C)n1 | -0.265% (inactive) | –
50 | COc1cc(NC(C)CCCN)c2ncccc2c1 (stereo not given) | – | 11.4 µM (active)
51 | CC(C)C1CCC(C(=O)N[C@H](Cc2ccccc2)C(=O)O)CC1 (stereo not given in full) | 9.42% (inactive) | –
52 | CCCCCCCCCCCCCOS(=O)(=O)O | -20.7% (inactive) | –
53 | CCCCCCC(O)CCOC(C)=O (stereo not given) | 2.32% [at 260 µM] (inactive) | –
54 | CC(=O)C(=O)CC(C)C | 28% (inactive) | –

Row | Structure (SMILES) | activity change, negative = cytotoxicity | Potency
55 | COC1CCC=CO1 (stereo not given) | 10.8% [at 95 µM] (inactive) | –
56 | CC(=O)N[C@@H](Cc1ccc(O)cc1)C(=O)O | 0.27% (inactive) | –
57 | CC(=O)OCCC1CCCCC1 | -9.73% (inactive) | –
58 | CC1C(C)(C)C2=C(C(=O)CCC2)C1(C)C (stereo not given) | -0.541% (inactive) | –
59 | CCCCCCCCCCCCCOC(=O)CCSCCC(=O)OCCCCCCCCCCCCC | -7.31% [at 31.4 µM] (inactive) | –
60 | Cc1c[nH]c2ccccc12 | 12.3% (inactive) | –
61 | Cc1ccc(N(CC2=NCCN2)c2cccc(O)c2)cc1 | – | 23.7 µM (active)
62 | CCCCCC | 17.4% (inactive) | –
63 | O=C(O)CCC(=O)c1ccc(-c2ccccc2)cc1 | 0.835% [at 31.4 µM] (inactive) | –
64 | CCC(CO)(CO)CO | 11% [at 95 µM] (inactive) | –
65 | CC1=CC[C@@H]2C[C@H]1C2(C)C | -10.3% [at 18.2 µM] (inactive) | –
66 | CC(=O)OCC(=O)[C@@]1(OC(C)=O)[C@@H](C)C[C@H]2[C@@H]3C[C@H](F)C4=CC(=O)C=C[C@]4(C)[C@@]3(F)[C@@H](O)C[C@@]21C | – | 26.6 µM (active)
67 | CC(C)(C)C1(CCc2ccc(Cl)cc2)CO1 (stereo not given) | -5.45% (inactive) | –
68 | CC[C@@H](CO)NCCN[C@@H](CC)CO | 3.29% [at 31.4 µM] (inactive) | –
69 | CCCCC(CC)COS(=O)(=O)O (stereo not given) | – | inactive
70 | O=C(NC(Cc1cc(=O)[nH]c2ccccc12)C(=O)O)c1ccc(Cl)cc1 (stereo not given) | 0.935% (inactive) | –
